The sample as a whole holds a higher share of hits than the screen did.
Dicer processing: human Dicer pre-microRNA cleavage inhibition | cat-ELCCA pre-miR-21 Dicer processing, chemiluminescence; stronger effect = higher value | Q9UPY3 | z-score at 25 µM | hit rate 6% among 47,000; in the data active = z-score above about 3, passing the limit was not always enough;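 note: plate controls were vehicle for no effect and no enzyme for full effect; higher signal means more uncleaved substrate so more Dicer inhibition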
An asterisk follows results filed as active.

SMILES	Dicer processing
CCC1C2=C(CC(C)(C)CC2=O)Nc2c1c(C)nn2-c1ccccc1 (stereo not drawn)	-2.63
CC(N)C1CCC(C(=O)Nc2ccncc2)CC1 (stereo not drawn)	-0.24
COc1nccnc1NS(=O)(=O)c1ccc(NC(=O)c2cc(Cl)cc(Cl)c2)cc1	2.17
Nc1ccc(-c2nc3ccccc3o2)cc1	1.62
CCOC(=O)/C(N=Nc1cccc(C)c1)=C(\C)O	-0.18
CC1(c2ccc(Br)cc2)NC(=O)CS1 (stereo not drawn)	-0.65
O=C1C(=O)N(CCCN2CCOCC2)C(c2ccncc2)/C1=C(\O)c1ccccc1 (stereo not drawn)	0.89
O=C(Nc1cccnc1)C1CC(c2cccc(Br)c2)=NO1 (stereo not drawn)	11.5
CC1=Nc2cc(Cl)c(Cl)cc2NC(C)(C)C1	7.22*
O=C1CC(Nc2ccc(N3CCOCC3)cc2)C(=O)N1c1ccccc1Cl (stereo not drawn)	0.68
N/N=C(/Cn1nnc(N2CCCCC2)n1)c1ccc(Cl)cc1	-0.77
CN(C)c1nc(C(=O)O)nc(N2CCOCC2)n1	3.38*
CC(C)(C)C(=O)Nc1nnc(-c2ccc(Br)cc2)s1	1.28
Cc1nc(SCC(O)CN2CCCCC2)c([N+](=O)[O-])[nH]1 (stereo not drawn)	0.47
Cc1nc(-c2ccc(NS(=O)(=O)c3ccc(Cl)cc3)cc2)cs1	5.93*
CN(C)CCCOC(=O)c1cc2ccccc2o1	0.59
O=C(Nc1scc2c1c(=O)oc1ccccc12)c1cccs1	-0.1
CCCCOC(=O)Nc1nc2ccc(S(C)(=O)=O)cc2s1	4.81*
CCOC(=O)c1c(COc2ccccc2)oc2ccc(O)cc12	1.51
CC1=C(C(=O)OCc2ccccc2)C(c2ccc(C)cc2)C2=C(CCCC2=O)N1 (stereo not drawn)	6.78
CCOC(=O)C1=C(C)Nc2ncnn2C1c1cccc(F)c1 (stereo not drawn)	0.78
O=C(CN1C(=O)C2CCCCC2C1=O)N1CCN(c2ccc(F)cc2)CC1 (stereo not drawn)	6.52*
CCCC(=O)c1cc2cc(Br)ccc2oc1=O	-0.31
CC1C/C(=N\Nc2ccc(I)cc2)c2cc(Cl)ccc2S1(=O)=O (stereo not drawn)	3.98*
COc1cc2c(cc1OC)C1=C(C#N)CN(c3ccc(C)c(C)c3)CN1CC2	4.51*
SMILES	Dicer processing
CC1CN(Cc2c(O)ccc3c(=O)c(Oc4ccc5ccccc5c4)c(C(F)(F)F)oc23)CC(C)O1 (stereo not drawn)	1.25
Cc1nc(-c2cccs2)c(CC(=O)O)s1	-1.71
Clc1ccc(CN2CCN(Cc3ccco3)CC2)cc1	0.11
COC(=O)C1c2ccccc2Oc2ccccc21	-0.31
Clc1ccc(Cn2nnc(N3CCCCC3)n2)cc1	14.5
CC1=C(C(=O)OC(C)C)C(c2cc3c(cc2Br)OCO3)C2=C(CC(C)(C)CC2=O)N1 (stereo not drawn)	-0.74
O=C1c2oc3ccccc3c(=O)c2C(c2ccc(O)cc2)N1Cc1ccccc1Cl (stereo not drawn)	1.01
NS(=O)(=O)c1ccc(CCNCc2cccs2)cc1	3.06*
CC(C(c1cccs1)c1c(N)n(C)c(=O)n(C)c1=O)[N+](=O)[O-] (stereo not drawn)	-2.37
O=C(C1=NNCC1c1c2ccccc2cc2ccccc12)c1ccc(Br)cc1 (stereo not drawn)	-0.74
CCCCC(CC)C(=O)Nc1nc2ccc(S(C)(=O)=O)cc2s1 (stereo not drawn)	4.8*
OCCn1c(-c2ccc(Cl)cc2)cn2c3ccccc3nc12	0.37
C/C=C(\C)C(=O)Nc1cc(C)ccc1-n1cccc1	0.28
CCc1ccc(CN2CCN(Cc3cccnc3)CC2)cc1	3.06*
COc1ccc(C2Nc3c(C)cccc3-c3cc(C)nn32)cc1O (stereo not drawn)	3.86*
CC(C)(C)c1ccc(C(=O)Nc2nnc(Sc3ccc([N+](=O)[O-])cc3C#N)s2)cc1	-1.19
Cc1nn(-c2ccccc2)nc1C(=O)Nc1ccc(-n2nc(C(F)(F)F)cc2-c2cccs2)cc1	0.67
O=C1c2ccccc2S(=O)(=O)N1CC1CC1	-1.76
CN(C)c1ccc(/C=C2/OC(=S)NC2=S)cc1	3.44*
Cc1nc2c(-c3ccccc3)c(C)[nH]n2c(=O)c1Cc1cccc(Cl)c1	-0.06
CCc1cc(=O)[nH]c(SCc2c(F)cccc2Cl)n1	0.06
CNc1ccc(Cl)cc1C(=O)NN	-0.29
c1cc(CNc2ccc3c(c2)OCO3)ccn1	1.7
Cc1ccnc(NC(c2ccccc2C)c2ccc3cccnc3c2O)c1 (stereo not drawn)	2.07
Clc1ccc(-c2cn3cc(Cc4ccccc4)sc3n2)cc1	2.41
SMILES	Dicer processing
Cc1nc(N2CCN(Cc3ccccc3)CC2)nc2c1C(=O)CC(/C=C/c1ccccc1)C2 (stereo not drawn)	-0.66
O=C(Nc1ccccc1)C1Sc2nnc(-c3ccccc3)n2NC1c1ccc(F)cc1 (stereo not drawn)	0.09
CC1=C(C(=O)OCc2ccccc2)C(c2ccncc2)C2=C(CC(c3ccccc3)CC2=O)N1 (stereo not drawn)	-0.63
O=c1c(Cc2ccccc2)c(O)c2ccccc2n1-c1ccccc1	4.03*
C(CC1CCNCC1)CC1CCNCC1	0.15
Cc1ccc(Cn2c(-c3nonc3N)nc3ccccc32)cc1	-0.74
O=C(O)CCCCCNC1CCS(=O)(=O)C1 (stereo not drawn)	0.51
COC(=O)C1=C(C)NC2=C(C(=O)CC(C)(C)C2)C1c1cc(OC)c(OC)cc1Br (stereo not drawn)	1.36
CCOC(=O)C1=C(C)Nc2nnnn2C1c1cc(Br)ccc1OCC (stereo not drawn)	1.53
CSc1c(C#N)c(-c2cc(C(C)(C)C)oc2C)nn1-c1cc(C)cc(C)c1	-2.24
Cc1ccc(-c2n[nH]c(=S)c3ccccc23)cc1S(=O)(=O)N1CCN(C)CC1	0.77
CC(O)C(NC(=O)c1ccccc1)c1ccccc1 (stereo not drawn)	-0.51
COc1ccc(Oc2ccc([N+](=O)[O-])cc2C(=O)NNC(=O)c2ccc(Cl)cc2Cl)cc1	4.83*
Cn1c(-c2ccc(Cl)cc2)c[nH]c1=S	17.9
CCOC(=O)C1=C(C)N(c2ccccc2)C(=O)C1	1.99
CC1=C(C(=O)OCCOC(C)C)C(c2ccc(C)o2)C2=C(CCCC2=O)N1 (stereo not drawn)	-0.28
O=C(CC1Sc2ccccc2NC1=O)Nc1ccc2c(c1)OCO2 (stereo not drawn)	3.88*
C=CCOc1ccc(/C(O)=C2/C(=O)C(=O)N(CCOC)C23C(=O)N(CC)c2ccccc23)cc1C (stereo not drawn)	6.05*
Cc1c(S(=O)(=O)c2ccc(Cl)cc2)csc1C(=O)Nc1ccc(N2CCOCC2)c(Cl)c1	-1.89
CCN(C(=N)SC)c1ccccc1	0.3
Oc1ccccc1-c1nc(/C=C/c2cccs2)nn1-c1ccccc1	2.96
CCOc1ccc(C2C(C#N)=C(N)Oc3n[nH]c(-c4ccccc4)c32)cc1 (stereo not drawn)	-6.92
O=c1[nH]c(O)c(/C=C/N=Nc2ccccc2)c(=O)[nH]1	-2.51
COc1ccc(Cc2nc(C)cc(Cl)n2)cc1Br	-0.31
CCOC(=O)N1CCc2c(sc3[nH]c(=S)n(-c4ccccc4)c(=O)c23)C1	31.2
SMILES	Dicer processing
O=c1onc2n1-c1cc(Br)ccc1OC2	-1.37
O=S(=O)(NCc1ccc2c(c1)OCO2)c1ccccc1	-2.19
CCOc1cc(-c2cc(=O)c3ccccc3o2)ccc1O	-0.81
O=C(/C=C1\SCC(=O)N1c1ccccc1)c1ccc(Cl)cc1	0.16
CN(n1cnc2ccsc2c1=O)S(C)(=O)=O	-0.09
COc1cc(C=Nc2cc(C)ccc2NC(C)=O)cc(OC)c1OC	-0.42
COc1ccc(C2OCC3(COC(C)=O)C(C)C=C(C)C2C3C)cc1 (stereo not drawn)	1.18

Screening data: PubChem BioAssay, Center for Chemical Genomics, University of Michigan
